Compound activity from PubChem BioAssay.
Rows were chosen to be rich in hits. Some 1.8% of all compounds tested hit in one or more screens of this group.
p53ts 32C kill: kills p53ts cells at the permissive temperature; H1299-p53A138V at 32C, ATP luminescence viability, 24 h; Potency, µM (top dose mostly 46.1 µM), actives largely listed as cytotoxic; actives 0.93% (n = 130,000); AID 924; further: nearly all actives have a fitted effect of over 55% in size
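H1299-p53 A138V cells (temperature-sensitive p53) exposed 24 h to up to 46 uM compound at 32C, where p53 is wild-type in conformation. Viability read as ATP luminescence and normalised to DMSO and 100 uM tamoxifen. AC50 fitted with the Hill equation.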
Peg3 imprint: genomic imprint erasure induction | actives 0.02% (n = 110,000) | mouse ES Peg3-LacZ reporter, beta-gal luminescence, 40 h | Potency, µM (top dose mostly 60.7 µM), usual class: activators | AID 1948
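Each well holds 300 Peg3LacZ-Neo (maternal) female ES cells incubated 40 h at 37C, 5% CO2. LacZ is measured by BetaGlo luminescence, with AC50 and maximum efficacy derived from dose-response curves.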
p53ts 39C kill: kills p53ts cells at the nonpermissive temperature. actives 1.5% (n = 130,000). H1299-p53A138V viability at 39C, ATP luminescence, 24 h. Potency, µM (titrated, usually from 46.1 µM), usual class: cytotoxic; further: nearly all actives have a fitted effect of over 55% in size
IkB signaling: inhibitors of IkB signaling in ABC-DLBCL cells. ABC-DLBCL IkBa-CBG/CBR dual luciferase ratio, 4 h; response scale: scaled: untreated 0%, proteasome inhibitor 100%. Potency, µM (top dose mostly 57.1 µM). actives 0.04% (n = 110,000). AID 445; active means well fitted curve in the direction sought with a large enough effect in the signal ratio, not every such curve was filed as active; inconclusive means small, poorly fitted or top-dose-only effect, or a change in a side signal; the % refers to the signal ratio;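 further: the direction sought is a rising ratio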
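In this assay, an IκBα–CBG68 fusion accumulates when IKK-driven degradation is blocked; native CBR normalizes for cell number. OCI-Ly3 cells were treated 4 h with compound and doxycycline, then green and red light read after Chroma-Glo addition.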
Large screens that a line does not name were inactive; ! = a repeat was not active. Unless noted, the call rests on the fitted dose curve; in most records, active means well fitted curve in the direction sought with a large enough effect; inconclusive means small, poorly fitted or top-dose-only effect, or another doubt; inactive means no such curve, though single readings can be large; an effect the other way counts as inactive or inconclusive.

COc1cccc(-c2cc(=O)c3ccccc3o2)c1N	p53ts 32C kill 7.9µM, p53ts 39C kill 5µM
Fc1ccc(-c2cc3nc4c(c(N5CCOCC5)n3n2)CCCC4)cc1	none
COc1ccc(CNc2nc(-c3ccccc3)nn2S(=O)(=O)c2ccccc2)cc1	none
Oc1cccc(/C=N/c2c(-c3ccco3)nc3ccccn23)c1	p53ts 32C kill inconclusive, p53ts 39C kill 13µM (no result: Peg3 imprint, IkB signaling)
Cc1cccc(C2C=C(c3ccc(F)cc3)Nc3nc4ccccc4n32)c1 (stereo not given)	p53ts 32C kill 20µM, p53ts 39C kill 10µM, IkB signaling inconclusive
C=C1C(=O)O[C@H]2C[C@@]3(C)CCCC(=C)[C@@H]3C[C@H]12	none (no result: p53ts 32C kill, Peg3 imprint, p53ts 39C kill)
COc1ccc(C(=O)NCC(c2cccnc2)N2CCN(c3ccc(F)cc3)CC2)cc1OC (stereo not given)	none
CCOC(=O)c1cc2c(=O)n3ccccc3nc2n(CC(C)C)c1=NC(=O)COc1ccc(Cl)cc1	p53ts 39C kill inconclusive
Cc1ccc(-n2nc(C(=O)N(C)c3ccc(C)c(C)c3)c3c4ccccc4n(C)c3c2=O)cc1	none
COc1ccc(C)cc1NS(=O)(=O)c1cccc2cccnc12	none
N#C[C@@H](Cc1ccc(O)c(O)c1)C(=O)N1CCc2ccccc21	none (no result: Peg3 imprint)
CCn1cnc2cc(NCc3nc4ccccc4n3C)ccc21	p53ts 32C kill 16µM, p53ts 39C kill inconclusive
O=C(O)Cc1[nH]cnc1C(=O)O	none
CN(C)C(=O)c1ccc(-c2nc(Nc3ccccc3)c3ccccc3n2)cc1	p53ts 32C kill inconclusive, p53ts 39C kill inconclusive
O=S(=O)(c1cccc(-c2nc3ccccc3s2)c1)N1CCCC1	none
O=C1c2ccccc2C(=O)c2c(NC3CCCCC3)ccc(Nc3ccc(S(=O)(=O)O)cc3)c21	none
Cc1cccc(CSc2nc3c(cc2C#N)CCC3)c1	none (no result: Peg3 imprint, IkB signaling)
N#Cc1c(-c2ccccc2)no[n+]1[O-]	p53ts 32C kill inconclusive, p53ts 39C kill 16µM, IkB signaling inconclusive
COc1ccc(CSc2nc3ncccc3[nH]2)cc1	p53ts 32C kill 16µM (no result: Peg3 imprint, p53ts 39C kill, IkB signaling)
CCOc1ccc(CNC(=O)c2ccc(NC(=O)c3nsc4ccccc34)cc2)cc1	IkB signaling inconclusive
CC1CCn2c(nc3cc(C(=O)NCCc4ccccc4)ccc32)C1 (stereo not given)	p53ts 32C kill 15.8µM, p53ts 39C kill inconclusive
CN(C)S(=O)(=O)c1ccc(C(=O)NCCSc2c(-c3ccccc3)[nH]c3ccccc23)cc1	IkB signaling inconclusive
Cn1cnc2cc(NC(=O)c3ccco3)ccc21	p53ts 32C kill 15.8µM, p53ts 39C kill 7.94µM
COc1ccc2nc(NC(=O)c3ccoc3C)sc2c1	p53ts 32C kill 7.9µM, p53ts 39C kill inconclusive, IkB signaling inconclusive
C/C(CCC(=O)OC[C@@H]1O[C@H](C#Cc2ccccc2)C=C[C@@H]1Oc1ccc(C)cc1)=N/OC[C@@H](C)[C@H](OCc1ccccc1)C(C)C	none (no result: Peg3 imprint, IkB signaling)
COC(=O)c1c(SCC(=O)Nc2ccccc2C(F)(F)F)[nH]c2ccc(Cl)cc2c1=O	p53ts 32C kill inconclusive, IkB signaling inconclusive
COc1cccc2oc(-c3ccccc3)cc(=O)c12	p53ts 32C kill 10µM, p53ts 39C kill 7.9µM (no result: IkB signaling)
Cc1ccc(-c2cc(C(=O)N3CCN(c4ncccn4)CC3)c3ccccc3n2)cc1	p53ts 32C kill 12.6µM, p53ts 39C kill 12.6µM, IkB signaling inconclusive
CN1CCN(CCCN2c3ccccc3Sc3ccc(Cl)cc32)CC1	p53ts 32C kill 16µM!, p53ts 39C kill 20µM
CCn1cnc2cc(NCc3nc4ccccc4n3Cc3ccccc3)ccc21	none (no result: Peg3 imprint, IkB signaling)
CC(C)[C@H](NC(=O)OC(C)(C)C)[C@@H](O)CC(=O)C(C)(C)C	none (no result: Peg3 imprint, IkB signaling)
CCOc1ccc(CN2C(=O)C(=O)c3cccc(C)c32)cc1OC	p53ts 39C kill 13µM
Cc1ccc(-c2nc3ccccc3[nH]2)cc1NC(=O)COc1ccccc1[N+](=O)[O-]	p53ts 32C kill 16µM, p53ts 39C kill 7.9µM, IkB signaling inconclusive
Cc1ccc(Cn2c(SCC(=O)NCc3ccccc3Cl)nc3ccsc3c2=O)cc1	p53ts 39C kill 10µM
Cc1ccc(N2CCN(C(=O)c3c(C)oc4ncnc(N5CCCCC5)c34)CC2)c(C)c1	p53ts 39C kill 20µM, IkB signaling inconclusive
CC(C)Oc1cc(O)c2c(c1)OCC=C2CCC(=O)O	Peg3 imprint inconclusive
COc1ccc(Cl)cc1NC(=O)CSc1nnc2[nH]c(=O)cc(-c3ccccc3)n12	p53ts 32C kill inconclusive, p53ts 39C kill 3.2µM, IkB signaling inconclusive
Cc1cccc(C)c1OCCCn1c(CCNC(=O)C2CCCCC2)nc2ccccc21	p53ts 32C kill inconclusive, p53ts 39C kill 15.8µM, IkB signaling inconclusive
CN1CCN(Cc2c(O)ccc3occ(C(=O)c4ccccc4)c23)CC1	none
Cc1sc2ncnc(Sc3nnnn3-c3ccc(Cl)cc3)c2c1C	p53ts 32C kill 10µM, p53ts 39C kill 5µM, IkB signaling inconclusive
Cc1ccc2c(c1)c1c(c(=O)n(-c3ccccc3C)c(=O)n1Cc1ccccc1F)n2C	none
ICCc1ccccc1	none
COc1ccc2sc(NC(=O)c3ccco3)nc2c1	p53ts 32C kill 10µM, p53ts 39C kill 10µM, IkB signaling inconclusive
CCc1ccc(-n2c(=O)c3c4c(sc3n(Cc3cc(=O)n5c(C)cccc5n3)c2=O)CCC4)cc1	none
CCCCC(=O)Nc1c(C(=O)N2CCN(c3ccccc3F)CC2)oc2ccccc12	none
CCOc1ccc(-c2cc(C(=O)NCCc3ccccc3)c3c(-c4ccc(C)cc4)[nH]nc3n2)cc1	p53ts 39C kill 16µM
COc1ccc(Cl)cc1NC(=O)Cn1c(=O)n(CCC(=O)NCc2ccc3c(c2)OCO3)c(=O)c2ccccc21	p53ts 32C kill inconclusive, p53ts 39C kill inconclusive
COc1ccc2[nH]c3nc(SCc4nnc(-c5ccccc5)o4)nnc3c2c1	none
